Data taken from PubChem BioAssay (Tox21).
Records with an inconclusive call do not appear. Calls of active or inactive are those of the source. Unless noted, the call rests on the fitted dose curve.

Key:
[1] = Nuclear factor erythroid 2-related factor 2/antioxidant responsive element (Nrf2/ARE) small molecule agonists: qHTS cell viability counter screen in human keratinocytes (AID 1919968; active means well fitted curve in the direction sought with a large enough effect in the repeat runs; an effect the other way counts as inactive or inconclusive; further: nearly all actives have a fitted effect of over 55% in size)
How it was run: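 After a 5 h attachment period, ARE-reporter keratinocytes were dosed with compounds in DMSO and then cultured 23 h at 37 C. Cell viability came from CellTiter-Fluor signal read after a further 1 h.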

[2] = Nuclear factor erythroid 2-related factor 2/antioxidant responsive element (Nrf2/ARE) small molecule agonists: luciferase reporter gene qHTS assay in human keratinocytes (AID 1919969); further: nearly all actives have a fitted effect of over 35% in size
[3] = molecular target: Gonadotropin-releasing hormone receptor (Homo sapiens) (UniProt P30968); assay: Human gonadotropin-releasing hormone receptor (GnRHR) small molecule agonists, calcium flux assay in GnRHR-HEK293 cells (AID 1920063); further: nearly all actives have a fitted effect of over 35% in size
Gonadotropin-releasing hormone receptor (Homo sapiens), sequence (P30968 whole entry, looked up): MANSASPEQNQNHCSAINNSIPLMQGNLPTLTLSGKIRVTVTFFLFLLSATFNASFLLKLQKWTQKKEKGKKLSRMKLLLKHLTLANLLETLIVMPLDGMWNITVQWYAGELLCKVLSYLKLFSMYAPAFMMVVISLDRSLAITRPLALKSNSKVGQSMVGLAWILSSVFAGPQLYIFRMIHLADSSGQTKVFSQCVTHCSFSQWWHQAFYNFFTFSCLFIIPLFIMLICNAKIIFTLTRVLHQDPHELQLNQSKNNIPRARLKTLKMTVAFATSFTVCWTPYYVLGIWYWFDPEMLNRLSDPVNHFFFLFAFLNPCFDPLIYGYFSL
How it was run: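 We seeded human GnRHR-expressing HEK293 cells for 18 hours, loaded them with calcium dye for an hour at 37 C, added test compounds, and recorded fluorescence intensity kinetically for three minutes.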

[4] = molecular target: KiSS-1 receptor (Homo sapiens) (UniProt Q969F8); assay: Human kisspeptin (KISS1R) small molecule agonists, calcium flux assay in KISS1R-HEK293 cells (AID 1920064; active means well fitted curve in the direction sought with a large enough effect in the repeat runs; an effect the other way counts as inactive or inconclusive)
KiSS-1 receptor (Homo sapiens), sequence (Q969F8 whole entry, looked up): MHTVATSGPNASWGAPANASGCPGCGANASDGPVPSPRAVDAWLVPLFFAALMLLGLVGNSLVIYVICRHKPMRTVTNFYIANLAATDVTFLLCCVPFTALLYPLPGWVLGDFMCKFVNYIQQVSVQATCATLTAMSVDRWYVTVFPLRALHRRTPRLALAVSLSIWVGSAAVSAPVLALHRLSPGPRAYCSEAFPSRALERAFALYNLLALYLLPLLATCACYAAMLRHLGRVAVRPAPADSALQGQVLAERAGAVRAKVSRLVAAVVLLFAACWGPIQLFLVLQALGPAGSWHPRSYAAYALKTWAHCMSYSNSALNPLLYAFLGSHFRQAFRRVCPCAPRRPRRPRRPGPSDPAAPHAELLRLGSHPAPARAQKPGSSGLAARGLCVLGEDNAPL
How it was run: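 Kinetic calcium assay, 1 s sampling over 3 min at Ex/Em 480/540, in HEK293 cells engineered with human KISS1R; compounds delivered in DMSO after 1 h dye loading.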

[5] = G protein-coupled receptor (GPCR) small molecule agonists, calcium flux assay: HEK293 wild type cell line counter screen (AID 1920065)
How it was run: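 Calcium-sensitive dye, loaded 1 h at 37 C into cells cultured 18 h, reports compound-evoked calcium release as fluorescence (Ex/Em 480/540), measured over 3 min. Agonist mode; 15-point titrations, triplicate.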

[6] = p53 small molecule agonists, cell-based qHTS assay with rat liver microsomes (AID 1963578)
How it was run: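 Metabolic activation is supplied by rat liver microsomes with NADPH (each 0.5 mg/mL final). p53RE-bla cells incubate with compound 16 h at 37 C; reporter activity is measured by LiveBLAzer fluorescence.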

[7] = p53 small molecule agonists, cell-based qHTS assay with human liver microsomes: qHTS cell viability counter screen (AID 1963579); further: nearly all actives have a fitted effect of over 45% in size
How it was run: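 After the 460/530 nm beta-lactamase read, CellTiter-Glo was added to the same wells and luminescence measured after 30 min at room temperature, giving viability of p53RE-bla cells treated 16 h with compounds plus microsomes and NADPH.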

[8] = p53 small molecule agonists, cell-based qHTS assay: qHTS cell viability counter screen (AID 1963581); further: nearly all actives have a fitted effect of over 45% in size
How it was run: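 Following 5 h attachment, HCT-116 p53RE-bla cells took up compound for 16 h at 37 C; the reporter was read with B/G FRET substrate (2 h RT), and viability then via CellTiter-Glo ATP luminescence.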

[9] = p53 small molecule agonists, cell-based qHTS assay (AID 1963582; active means well fitted activation curve with a large enough effect in the signal ratio in the repeat runs, not every such curve was filed as active; the % refers to the signal ratio)
How it was run: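 In this cell-based concentration-response screen, a p53 response element drives beta-lactamase; cells received DMSO-borne compounds after 5 h culture and were incubated a further 16 h before FRET substrate development.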

[10] = molecular target: 5-hydroxytryptamine receptor 2A (Homo sapiens) (UniProt P28223); assay: 5-hydroxytryptamine receptor 2A (HTR2A) small molecule antagonists, cell-based qHTS assay (AID 1963586); further: nearly all actives have a fitted effect of over 45% in size
5-hydroxytryptamine receptor 2A (Homo sapiens), sequence (P28223 whole entry, looked up): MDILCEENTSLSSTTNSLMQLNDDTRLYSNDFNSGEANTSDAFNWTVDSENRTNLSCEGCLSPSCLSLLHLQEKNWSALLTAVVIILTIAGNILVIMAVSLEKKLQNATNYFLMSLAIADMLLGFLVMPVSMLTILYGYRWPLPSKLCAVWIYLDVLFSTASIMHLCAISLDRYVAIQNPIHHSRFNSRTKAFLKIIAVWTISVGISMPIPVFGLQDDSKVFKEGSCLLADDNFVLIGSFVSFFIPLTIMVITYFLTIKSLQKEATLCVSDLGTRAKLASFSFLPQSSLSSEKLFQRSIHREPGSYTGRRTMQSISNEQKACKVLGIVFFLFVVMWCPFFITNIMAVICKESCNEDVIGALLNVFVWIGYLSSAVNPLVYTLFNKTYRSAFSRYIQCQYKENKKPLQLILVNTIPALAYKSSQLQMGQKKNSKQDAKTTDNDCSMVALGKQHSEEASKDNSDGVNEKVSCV
How it was run: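 Antagonist-mode intracellular calcium assay: DOI (4 nM) added after 5 min compound pre-incubation at room temperature to dye-loaded HTR2A-CHO cells. Fluorescence followed for 3 min, sampled every second.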

[11] = molecular target: 5-hydroxytryptamine receptor 2A (Homo sapiens) (UniProt P28223); assay: 5-hydroxytryptamine receptor 2A (HTR2A) small molecule agonists, cell-based qHTS assay (AID 1963587); further: nearly all actives have a fitted effect of over 30% in size
How it was run: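 HTR2A-CHO cells, plated 18 h at 37 C/5% CO2, dye-loaded 1 h at 37 C; compounds in DMSO added by pin tool (agonist mode). Intracellular calcium flux read as kinetic fluorescence on FDSS over 2 min at 1 s intervals.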

[12] = molecular target: Muscarinic acetylcholine receptor M1 (Homo sapiens) (UniProt P11229); assay: Cholinergic receptor muscarinic 1 (CHRM1) small molecule antagonists, cell-based qHTS assay (AID 1963588); further: nearly all actives have a fitted effect of over 40% in size
Muscarinic acetylcholine receptor M1 (Homo sapiens), sequence (P11229 whole entry, looked up): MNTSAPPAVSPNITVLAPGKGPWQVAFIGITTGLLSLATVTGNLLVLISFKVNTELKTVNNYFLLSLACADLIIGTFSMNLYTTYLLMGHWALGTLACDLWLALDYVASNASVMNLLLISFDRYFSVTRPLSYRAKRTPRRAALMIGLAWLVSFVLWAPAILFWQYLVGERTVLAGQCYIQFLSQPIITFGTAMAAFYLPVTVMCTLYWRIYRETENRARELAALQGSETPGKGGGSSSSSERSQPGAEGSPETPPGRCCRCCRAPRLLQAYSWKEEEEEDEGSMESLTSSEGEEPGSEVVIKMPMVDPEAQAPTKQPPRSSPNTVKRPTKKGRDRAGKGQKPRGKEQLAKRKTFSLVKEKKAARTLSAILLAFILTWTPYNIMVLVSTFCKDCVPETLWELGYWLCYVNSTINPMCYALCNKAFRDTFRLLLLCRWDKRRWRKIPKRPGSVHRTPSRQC
How it was run: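 CHRM1-CHO calcium-flux assay, antagonist mode. Cells were seeded 18 h, dye-loaded 1 h at 37 C and given compound for 5 min at RT, then acetylcholine was added at 50nM. FDSS fluorescence was read 3 min; 15 concentrations, three runs.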

[13] = molecular target: Muscarinic acetylcholine receptor M1 (Homo sapiens) (UniProt P11229); assay: Cholinergic receptor muscarinic 1 (CHRM1) small molecule agonists, cell-based qHTS assay (AID 1963589); further: nearly all actives have a fitted effect of over 35% in size
How it was run: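 Measures agonist-induced intracellular calcium rise. Stable human CHRM1 CHO line, 1 h dye load at 37 C, compounds from DMSO, kinetic fluorescence read.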

[14] = cAMP Responsive Elements (CRE) small molecule agonists, cell-based qHTS assay (AID 1963590)
How it was run: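 A CRE-responsive beta-lactamase reporter in HEK 293T cells was used. Treatment ran 3 h at 37 C; detection used LiveBLAzer B/G FRET substrate for 2 h at room temperature.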

[15] = cAMP Responsive Elements (CRE) small molecule antagonists, cell-based qHTS assay (AID 1963591; active means well fitted inhibition curve with a large enough effect in the signal ratio in the repeat runs, not every such curve was filed as active; the % refers to the signal ratio)
How it was run: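 HEK293T cells carrying a CRE-driven beta-lactamase reporter receive compound and NKH477 (0.25 uM final) for 3 h. Fluorescence from LiveBLAzer B/G FRET substrate is read after 2 h at room temperature.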

[16] = molecular target: Beta-2 adrenergic receptor (Homo sapiens) (UniProt P07550); assay: Adrenergic beta2 receptor (ADRB2) small molecule antagonists, cell-based qHTS assay (AID 1963592); further: series mostly up to about 92 µM; nearly all actives have a fitted effect of over 50% in size
Beta-2 adrenergic receptor (Homo sapiens), sequence (P07550 whole entry, looked up): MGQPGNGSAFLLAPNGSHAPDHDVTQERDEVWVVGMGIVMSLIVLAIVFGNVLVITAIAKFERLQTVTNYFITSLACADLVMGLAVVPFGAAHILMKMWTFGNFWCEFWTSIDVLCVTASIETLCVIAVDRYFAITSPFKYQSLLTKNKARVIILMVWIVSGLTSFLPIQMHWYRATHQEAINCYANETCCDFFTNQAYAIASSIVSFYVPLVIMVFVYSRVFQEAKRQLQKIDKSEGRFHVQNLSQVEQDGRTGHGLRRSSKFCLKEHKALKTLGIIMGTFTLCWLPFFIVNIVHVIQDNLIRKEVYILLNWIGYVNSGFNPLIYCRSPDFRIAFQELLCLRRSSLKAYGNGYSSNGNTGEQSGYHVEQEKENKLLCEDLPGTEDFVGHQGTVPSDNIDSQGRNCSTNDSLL
How it was run: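 Cells (CHO, stable ADRB2 overexpression) incubated 18-20hr at 37C; compounds added from DMSO; agonist mix (1nM isoproterenol, 100uM IBMX, 25uM Ro-20-1724) added; 0.5hr RT; d2-cAMP and anti-cAMP-cryptate added; 1hr RT; 665/615 nm read.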

[17] = molecular target: D(2) dopamine receptor (Homo sapiens) (UniProt P14416); assay: Dopamine D2 receptor (DRD2) small molecule agonists, cell-based qHTS assay (AID 1963594); further: nearly all actives have a fitted effect of over 35% in size
D(2) dopamine receptor (Homo sapiens), sequence (P14416 whole entry, looked up): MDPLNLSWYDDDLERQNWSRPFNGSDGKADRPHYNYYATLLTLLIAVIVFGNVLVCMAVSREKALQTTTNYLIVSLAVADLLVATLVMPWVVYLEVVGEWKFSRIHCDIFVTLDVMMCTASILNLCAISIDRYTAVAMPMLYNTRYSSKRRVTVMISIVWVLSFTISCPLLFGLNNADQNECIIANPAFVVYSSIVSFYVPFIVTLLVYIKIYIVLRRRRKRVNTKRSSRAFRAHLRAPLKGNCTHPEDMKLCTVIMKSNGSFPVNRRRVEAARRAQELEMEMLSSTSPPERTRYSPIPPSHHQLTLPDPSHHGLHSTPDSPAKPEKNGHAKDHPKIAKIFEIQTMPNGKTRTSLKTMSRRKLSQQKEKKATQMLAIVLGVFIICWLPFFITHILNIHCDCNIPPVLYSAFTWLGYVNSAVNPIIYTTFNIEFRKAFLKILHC
How it was run: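 HEK293 cells stably expressing DRD2 were cultured 24 h at 37 C, then given Ro20-1724 (0.1 mM final) and compounds for 10 min at room temperature. NKH477 (200nM) was then added for 30 min. cAMP was read by HTRF.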

[18] = molecular target: D(2) dopamine receptor (Homo sapiens) (UniProt P14416); assay: Dopamine D2 receptor (DRD2) small molecule antagonists, cell-based qHTS assay (AID 1963595; active means well fitted inhibition curve with a large enough effect in the signal ratio in the repeat runs, with a control signal flat; the % refers to the signal ratio)
How it was run: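 HEK293 cells stably expressing DRD2 were preincubated with 0.1 mM Ro20-1724, then with compound for 10 min at room temperature. Cells were stimulated with 200 nM NKH477 plus 12 nM quinpirole for 30 min, and cAMP was read by HTRF.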

[19] = p53 small molecule agonists, cell-based qHTS assay with rat liver microsomes: qHTS cell viability counter screen (AID 1963580); further: nearly all actives have a fitted effect of over 45% in size
How it was run: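 p53RE-bla HCT-116 cells (4,000/well) rested 5 h at 37 C, then given Tox21 compounds in DMSO with rat liver microsomes (0.5 mg/mL final) plus NADPH (0.5 mg/mL final) for 16 h at 37 C. Viability read by CellTiter-Glo luminescence after 30 min at room temperature.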

Measured: Potency

CC(O)c1ccccc1 (stereo unspecified)
not listed: [19]
inactive: all other assays above

CC(C)(C)c1ccccc1
not listed: [6] | [7]
inactive: all other assays above

SC1CCCCC1
not listed: [16] | [19]
inactive: all other assays above

CC(=O)O[C@@H]1CC2CCC1(C)C2(C)C (stereo partly specified)
not listed: [8] | [9] | [10] | [15] | [18]
inactive: all other assays above

C[Si](C)(CCCN)O[Si](C)(C)CCCN
not listed: [8] | [9]
inactive: all other assays above

Cc1ccccc1C(=O)Nc1ccc(C(=O)N2CCCC(N(C)C)c3ccccc32)cc1 (stereo unspecified)
not listed: [8] | [9] | [14] | [15]
inactive: all other assays above

O=C(C(Cl)Cl)N1CCOC12CCCCC2
not listed: [7]
inactive: all other assays above
